Gli-Sufu antag: antagonists of Gli-Sufu signaling; Sufu-KO-LIGHT fibroblasts, Gli luciferase reporter luminescence; inhibition, % at 5 µM; 0.74% of 340,000 active; AID 588413;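 active means inhibition above about 55%, limit read from the data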
GalR3 antagonist: human GalR3 antagonism. O60755. HEK293 GalR3-CNG cAMP membrane potential fluorescence; galR3 body fused to GalR1 C-terminus. inhibition, % at 3 µM. 0.44% of 360,000 active. AID 651719;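 active means inhibition above the screen-wide average plus 3 SD, cut at about 13% in these data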;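 further: forskolin and galanin both at EC90 stimulate the cells; cAMP rise reported by CNG channel membrane potential dye signal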
Target sequence (O60755 1-299 limits assumed): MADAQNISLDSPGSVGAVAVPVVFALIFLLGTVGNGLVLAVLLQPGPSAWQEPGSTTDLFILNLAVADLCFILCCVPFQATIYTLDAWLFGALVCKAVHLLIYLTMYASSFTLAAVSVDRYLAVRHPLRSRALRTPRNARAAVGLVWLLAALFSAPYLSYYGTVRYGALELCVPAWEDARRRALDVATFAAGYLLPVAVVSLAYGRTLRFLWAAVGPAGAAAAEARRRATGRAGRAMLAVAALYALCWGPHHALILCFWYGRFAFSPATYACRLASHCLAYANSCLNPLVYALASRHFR
Jurkat NFkB inh: inhibitors of the PMA/ionomycin-induced NF-kB reporter in Jurkat cells. PMA/ionomycin-induced NF-kB luciferase reporter, luminescence. inhibition, % at 4 µM. 0.53% of 330,000 active; in the data active means inhibition above about 50%
697 NFkB inh: inhibitors of the PMA/ionomycin-induced NF-kB reporter in 697 B cells; inhibition, % at 4 µM; 0.33% of 330,000 active; AID 435022; 697 B-cell NF-kB luciferase reporter, 16 h; in the data active means inhibition above about 35%
NR2F2 inh: blocks human COUP-TFII nuclear receptor. P24468. HEK293T NGFI-A luciferase reporter, luminescence. inhibition, % at 8.6 µM. 0.7% of 370,000 active. AID 686940;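 active means inhibition above a per-plate cutoff, mean inhibition of test wells between control levels plus 3 SD, cut at about 38% in these data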;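 further: cells cotransfected with COUP-TFII expression vector driving the NGFI-A reporter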
Target sequence (P24468 whole entry, looked up): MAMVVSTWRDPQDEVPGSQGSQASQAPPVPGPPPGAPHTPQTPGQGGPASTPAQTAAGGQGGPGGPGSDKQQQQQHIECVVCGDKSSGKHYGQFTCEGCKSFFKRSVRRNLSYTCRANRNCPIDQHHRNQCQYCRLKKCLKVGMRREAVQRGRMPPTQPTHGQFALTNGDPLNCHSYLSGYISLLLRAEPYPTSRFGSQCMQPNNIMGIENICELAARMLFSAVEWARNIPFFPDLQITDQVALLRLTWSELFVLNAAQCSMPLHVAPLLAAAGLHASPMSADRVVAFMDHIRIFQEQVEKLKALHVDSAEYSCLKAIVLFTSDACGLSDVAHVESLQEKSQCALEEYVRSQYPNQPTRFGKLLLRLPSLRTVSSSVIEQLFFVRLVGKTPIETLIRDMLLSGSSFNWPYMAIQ
GalR3 conf: confirmation of human galanin receptor 3 antagonists | shares compounds with GalR3 antagonist | HEK293 GalR3 CNG cAMP biosensor, membrane potential fluorescence; galR3 fused to GalR1 carboxy tail; challenged with forskolin and galanin at EC90 | inhibition, % at 3 µM | 59% of 1,600 active | AID 652245;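 active means inhibition above the primary screen's cutoff, the mean inhibition of all screened compounds plus 3 SD, cut at about 13% in these data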
HEK-CNG parental: counter-screen for GalR3 antagonists: nonspecific agonists in parental HEK-CNG cells; 10% of 1,600 active; AID 652268; HEK293-CNG parental cells, cAMP membrane potential fluorescence; normalised: DMSO wells 0%, forskolin wells 100%; activation, % at 3 µM; shares compounds with GalR3 antagonist; in the data active means activation above about 1.3%
VP16 Luc counter: inhibits VP16 reporter, flagging COUP-TFII antagonist hits; shares compounds with NR2F2 inh; HEK293 Gal4-VP16 luciferase reporter, luminescence; inhibition, % at 8.5 µM; 25% of 2,500 active; AID 687007; in the data active means inhibition above about 13%
COUP-TFII conf: COUP-TFII (NR2F2) inhibition, confirmation assay; shares compounds with NR2F2 inh; HEK293 NGFI-A luciferase reporter, luminescence; inhibition, % at 8.5 µM; 45% of 2,500 active;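 active means mean inhibition over three repeats above a set limit taken from the earlier primary screen, cut at about 38% in these data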
Of the large screens only hits and unclear results are named; the others gave an inactive call (follow-up assays come after a bar, where shown). An excerpt weighted towards active compounds, which were near 2% of everything screened.

COC(=O)C1=C(c2cccc(C#N)c2)C[C@@H]2CC[C@H]1N2C(=O)NC1CC1	GalR3 antagonist 15 | GalR3 conf 13 | HEK-CNG parental inactive
CCC12CCN(CC3(O)CC3)C(Cc3ccc(O)cc31)C2(C)C (stereo not given)	none (no result: Gli-Sufu antag, Jurkat NFkB inh, 697 NFkB inh)
O=c1[nH]c2cc(Cl)ccc2n1C1CCN(Cc2ccc(-c3nc4ccc(F)cc4nc3-c3ccccc3)cc2)CC1	none (no result: Gli-Sufu antag, Jurkat NFkB inh, 697 NFkB inh)
O=C(N/N=C/c1c(O)n(CCc2ccc(F)cc2)c(=O)[nH]c1=O)c1ccncc1	GalR3 antagonist 25 | GalR3 conf 19 | HEK-CNG parental inactive
COc1cc(C(=O)N/N=C/C23CC[C@@H](O)CC2(O)CC[C@@H]2[C@@H]3CCC3(C)C(C4=CC(=O)OC4)CCC23O)ccc1O (stereo not given in full)	none
O=C(N/N=C/c1c(O)n(CCc2ccccc2)c(=O)[nH]c1=O)c1ccccc1O	GalR3 antagonist 77 | GalR3 conf 53 | HEK-CNG parental inactive
COC(=O)C1=C(c2ccc(OC)c(OC)c2)C[C@@H]2CC[C@H]1N2C(=O)NC1CC1	GalR3 antagonist 15 | GalR3 conf inactive | HEK-CNG parental inactive
Cn1c(O)c(C=NCCCCCCCCCCC(=O)O)c(=O)n(C)c1=O	GalR3 antagonist 17 | GalR3 conf 13 | HEK-CNG parental inactive
CCC(=NCCc1c[nH]c2ccccc12)c1c(O)n(-c2ccc(C)cc2)c(=O)[nH]c1=O	none
Nc1cc(Cl)c2nonc2c1[N+](=O)[O-]	GalR3 antagonist 35 (no result: Jurkat NFkB inh, 697 NFkB inh) | GalR3 conf 20 | HEK-CNG parental inactive
N=C1c2ccccc2CN1NC(=O)c1ccco1	GalR3 antagonist 13 | GalR3 conf inactive | HEK-CNG parental inactive
O=c1[nH]c2ccccc2n1C1CCN(C(CCc2ccccc2)c2nnnn2-c2ccc3c(c2)OCCO3)CC1 (stereo not given)	GalR3 antagonist 21 (no result: Gli-Sufu antag, Jurkat NFkB inh, 697 NFkB inh) | GalR3 conf 17 | HEK-CNG parental inactive
CC12CC[C@H]3[C@@H](CCC4(O)C[C@H](O)CCC34/C=N/NC(=O)c3ccc(O)cc3)C1(O)CCC2C1=CC(=O)OC1 (stereo not given in full)	none
O=C(Cc1cc(=O)oc2cc(O)ccc12)NN=Cc1ccc(N(CCCl)CCCl)cc1	GalR3 antagonist 16 (no result: Jurkat NFkB inh, 697 NFkB inh) | GalR3 conf 31 | HEK-CNG parental inactive
CC(=O)c1cn(CC(=O)NCCc2c[nH]c3ccccc23)c2ccccc12	GalR3 antagonist 18 | GalR3 conf 58 | HEK-CNG parental inactive
CC12CC[C@H]3[C@@H](CCC4(O)C[C@H](O)CCC34/C=N/NC(=O)c3ccccc3O)C1(O)CCC2C1=CC(=O)OC1 (stereo not given in full)	GalR3 antagonist 30 | GalR3 conf 25 | HEK-CNG parental inactive
CC12CC[C@H]3[C@@H](CCC4(O)C[C@H](O)CCC34/C=N/NC(=O)c3ccccc3F)C1(O)CCC2C1=CC(=O)OC1 (stereo not given in full)	GalR3 antagonist 37 | GalR3 conf 23 | HEK-CNG parental inactive
CCOC(=O)C(O)(c1ccc(NC(=S)NC(=O)c2ccc(Cl)cc2Cl)c(C)c1)C(F)(F)F (stereo not given)	GalR3 antagonist 45, NR2F2 inh 38 | GalR3 conf 50 | HEK-CNG parental inactive | VP16 Luc counter inactive | COUP-TFII conf inactive
C[N+](C)(C)CCOC(=O)CBr	none
O=[N+]([O-])c1c(Cl)c(Cl)c(Cl)c(Cl)c1Cl	none (no result: Jurkat NFkB inh, 697 NFkB inh)
Cc1nc2c(-c3ccccc3)c(C)nn2c(C)c1CCC(=O)N1CCC2(CC1)OCCO2	none
COP(=O)(OC)OC=C(Cl)Cl	none (no result: Gli-Sufu antag, Jurkat NFkB inh, 697 NFkB inh)
Cc1ccc(/C=C2\C(=O)NC(=O)N(CC3CCCO3)C2=O)s1 (stereo not given)	GalR3 antagonist 16 | GalR3 conf inactive | HEK-CNG parental inactive
COC(=O)C1C(OC(=O)c2ccccc2)CC2CCC1[N+]2(C)C (stereo not given)	none (no result: Gli-Sufu antag, Jurkat NFkB inh, 697 NFkB inh)
COc1ccc(C(=O)N/N=C/C23CC[C@@H](O)CC2(O)CC[C@@H]2[C@@H]3CCC3(C)C(C4=CC(=O)OC4)CCC23O)cc1 (stereo not given in full)	GalR3 antagonist 34 | GalR3 conf 40 | HEK-CNG parental inactive
Clc1ccc([C@H]2CC3CCC2N3)cn1 (stereo not given in full)	none (no result: Gli-Sufu antag, Jurkat NFkB inh, 697 NFkB inh)
N=C1c2ccccc2CN1NC(=O)c1ccc(F)cc1	none
O=C(NC(Cc1cnc[nH]1)C(=O)O)c1ccccc1 (stereo not given)	GalR3 antagonist 13 | GalR3 conf inactive | HEK-CNG parental inactive
CN1C(=O)CCS(=O)(=O)C1c1ccc(Cl)cc1 (stereo not given)	none (no result: Gli-Sufu antag, GalR3 antagonist, Jurkat NFkB inh, 697 NFkB inh)
CCC(=NCCc1c[nH]c2ccccc12)c1c(O)n(C)c(=O)n(C)c1=O	GalR3 antagonist 76, NR2F2 inh 47 | GalR3 conf 37 | HEK-CNG parental 6.7 | VP16 Luc counter inactive | COUP-TFII conf inactive
CCOC(=O)CNC(=O)N1Cc2cc(Br)ccc2-n2nncc2C1	none (no result: Gli-Sufu antag, Jurkat NFkB inh, 697 NFkB inh)
N#CC(C#N)=NNc1ccc(-n2ccc(C(F)(F)F)n2)cc1	Gli-Sufu antag 76, GalR3 antagonist 74 | GalR3 conf 80 | HEK-CNG parental inactive
O=C(N/N=C/c1c(O)n(Cc2ccc(F)cc2)c(=O)[nH]c1=O)c1ccccc1O	GalR3 antagonist 13 | GalR3 conf inactive | HEK-CNG parental inactive
CC(=O)OCC[N+](C)(C)C	GalR3 antagonist 44 | GalR3 conf 70 | HEK-CNG parental inactive
COc1cccc(-n2c(O)c(C=NCc3ccc4c(c3)OCO4)c(=O)[nH]c2=O)c1	none
O=C(NCCN1CCC2(CC1)C(=O)NCN2c1ccccc1)c1ccccc1C(F)(F)F	none (no result: Gli-Sufu antag, Jurkat NFkB inh, 697 NFkB inh)
COc1ccc2nc(-c3ccc(CN4CCC(n5nnc6ccccc65)CC4)cc3)c(-c3ccccc3)nc2c1	none (no result: Gli-Sufu antag, Jurkat NFkB inh, 697 NFkB inh)
C[C@H](Cc1ccc(OCC(=O)O)cc1)NC[C@H](O)c1cccc(Cl)c1	none (no result: Gli-Sufu antag, GalR3 antagonist, Jurkat NFkB inh, 697 NFkB inh)
O=C(CNC(=O)OCc1ccccc1)NC(Cc1ccccc1)P(=O)(Oc1ccccc1)Oc1ccccc1 (stereo not given)	none (no result: Gli-Sufu antag, GalR3 antagonist, Jurkat NFkB inh, 697 NFkB inh)
CS(=O)(=O)N1Cc2cc(Br)ccc2-n2nncc2C1	none (no result: Gli-Sufu antag, Jurkat NFkB inh, 697 NFkB inh)
Cc1cccc2nc(-c3ccccc3)c(-c3ccc(CN4CCC(n5c(=O)[nH]c6cc(Cl)ccc65)CC4)cc3)nc12	none (no result: Gli-Sufu antag, Jurkat NFkB inh, 697 NFkB inh)
Clc1cc(Cl)cc(CN2Cc3cc(Br)ccc3-n3nncc3C2)c1	none (no result: Gli-Sufu antag, Jurkat NFkB inh, 697 NFkB inh)

Bioassay records from PubChem.
